This passage reports z-score and composite z-score results from PubChem BioAssay.

Experiment [1] is described as follows: HepG2 liver cancer cell viability effects, profiling panel, resazurin fluorescence, 24 h, PK04 Diversity Set (AID 1172). Conditions: higher = more signal. (The colour change of resazurin is a common sign of viable cells or microbes.)
Experiment [2] can be described thus: basal S. cerevisiae growth modulation, no modifier, primary screen, OD600, strain BY4716, 24 h, basal condition (AID 1173). The settings on record: OD600, 24 h, higher = more signal, called active from +8 up or from −8 down.
Experiment [3] in a line: MM1S myeloma cell viability, profiling panel, resazurin fluorescence, basal, 24 h, PK04 Diversity Set (AID 1174). Conditions: higher = more signal, called active from +8 up or from −8 down.
The target in experiment [4] is Dihydroorotate dehydrogenase (quinone), mitochondrial (Plasmodium falciparum (isolate 3D7)) (UniProt Q08210). The experiment in a line: PfDHODH enzyme inhibitors, primary screen, biochemical, C-terminal His tag, absorbance 600 nm (AID 1175).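 Further: recombinant parasite enzyme with a five histidine tag at its C terminus.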 Conditions: DCIP absorbance 600 nm, higher = more signal, called active from +8 up or from −8 down.
Sequence of Dihydroorotate dehydrogenase (quinone), mitochondrial (Plasmodium falciparum (isolate 3D7)) (Q08210 whole entry, looked up): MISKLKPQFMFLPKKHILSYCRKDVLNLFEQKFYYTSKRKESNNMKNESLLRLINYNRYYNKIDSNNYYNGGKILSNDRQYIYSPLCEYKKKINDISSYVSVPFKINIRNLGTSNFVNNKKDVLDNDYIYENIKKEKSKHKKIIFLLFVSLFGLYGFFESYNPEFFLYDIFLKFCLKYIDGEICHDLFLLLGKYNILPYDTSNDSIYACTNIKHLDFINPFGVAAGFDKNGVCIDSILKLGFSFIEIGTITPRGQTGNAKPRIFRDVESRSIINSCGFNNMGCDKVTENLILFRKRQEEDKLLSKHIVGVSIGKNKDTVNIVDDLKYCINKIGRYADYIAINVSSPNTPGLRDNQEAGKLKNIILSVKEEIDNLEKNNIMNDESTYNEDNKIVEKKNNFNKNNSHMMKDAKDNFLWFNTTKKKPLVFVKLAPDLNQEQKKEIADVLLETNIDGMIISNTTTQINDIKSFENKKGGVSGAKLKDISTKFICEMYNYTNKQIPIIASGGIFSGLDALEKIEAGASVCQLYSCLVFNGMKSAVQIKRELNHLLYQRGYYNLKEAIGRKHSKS
Experiment [5] is described as follows: S. cerevisiae RM11-1a growth modifiers, primary screen, strain RM11-1a, OD600, basal, 24 h (AID 1177).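 Further: cultures grown under basal conditions with no added stressor.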 The settings on record: OD600, 24 h, higher = more signal, called active from +8 up or from −8 down.
A short description of experiment [6]: E. coli acrAB mutant growth effects, primary screen, E. coli filamentation inducers, strain DRC39, OD650, 24 h (AID 1178).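 Further: growth measured as culture turbidity by optical density at 650 nm.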 The settings on record: higher = more signal, called active from +8 up or from −8 down.
Experiment [7] in a line: E. coli acrAB mutant growth effects, primary screen, E. coli filamentation inducers, strain DRC39, OD650, 48 h (AID 1179).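 Further: screen aims at cell division blockers that make cells filament.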 The settings on record: E. coli DRC39 delta-acrAB growth, higher = more signal, called active from +8 up or from −8 down.
Experiment [8] in a line: RPMI8226 myeloma cell viability, profiling panel, resazurin fluorescence, basal, 24 h, PK04 Diversity Set (AID 1180).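 Further: RPMI8826 multiple myeloma cell line at 5000 cells per well.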 Conditions: higher = more signal.
Experiment [9] addresses E3 ubiquitin-protein ligase XIAP (Homo sapiens) (UniProt P98170). Put plainly: XIAP binders, primary screen, biophysical, small-molecule microarray, fluorescence 635 nm (AID 1181).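 Further: score merges 667 nm emission and signal to noise over triplicate slides.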 The settings on record: small-molecule microarray binding, higher = more signal.
For experiment [10], the system named is XIP peptide (Xip251-270) binding. The experiment in a line: small-molecule binders of XIP peptide, primary screen, biochemical, small-molecule microarray, fluorescence 635/667 nm, 0.1 µg/mL protein (AID 1182). Conditions: fluorescent protein binding, 635 nm, higher = more signal, called active from +8 up or from −8 down.
Another experiment relates to XIP peptide (Xip251-270). Put plainly: small-molecule binders of XIP peptide, primary screen, biochemical, small-molecule microarray, fluorescence 635/667 nm, 0.5 µg/mL protein (AID 1183). Conditions: small-molecule microarray binding, fluorescence 635 nm; higher = more signal.
A short description of experiment [11]: Plasmodium falciparum growth inhibition, primary screen, strain 3D7, DAPI fluorescence, 100 nL (AID 1184).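 Further: parasites grown inside human red blood cells in medium with human serum.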 The settings on record: P. falciparum 3D7 growth, 3 d, higher = more signal.
Experiment [12] concerns the target Homeobox protein Hox-A13 (Mus musculus) (UniProt Q62424). The experiment in a line: inhibitors of HoxA13-DNA binding, primary screen, biochemical, fluorescence polarization, labeled oligonucleotide (AID 1185). Conditions: 15 min, higher = more signal, called active from +8 up or from −8 down.
The nature of experiment [13]: inhibitors of hydroxyurea-induced Chk1 phosphorylation, primary screen, imaging, HeLa, phospho-Chk1 antibody, percent positive cells (AID 1186). The settings on record: hydroxyurea-induced phospho-Chk1 immunofluorescence imaging, higher = more signal.
Experiment [14] can be described thus: inhibitors of hydroxyurea-induced Chk1 phosphorylation, primary screen, imaging, HeLa, phospho-Chk1 nuclear intensity (AID 1187). Conditions: hydroxyurea-induced phospho-Chk1 immunofluorescence imaging, higher = more signal.

Active and inactive are the calls of the source. Unless noted, how the calls were made is not given here.

Sequence of E3 ubiquitin-protein ligase XIAP (Homo sapiens) (P98170 whole entry, looked up): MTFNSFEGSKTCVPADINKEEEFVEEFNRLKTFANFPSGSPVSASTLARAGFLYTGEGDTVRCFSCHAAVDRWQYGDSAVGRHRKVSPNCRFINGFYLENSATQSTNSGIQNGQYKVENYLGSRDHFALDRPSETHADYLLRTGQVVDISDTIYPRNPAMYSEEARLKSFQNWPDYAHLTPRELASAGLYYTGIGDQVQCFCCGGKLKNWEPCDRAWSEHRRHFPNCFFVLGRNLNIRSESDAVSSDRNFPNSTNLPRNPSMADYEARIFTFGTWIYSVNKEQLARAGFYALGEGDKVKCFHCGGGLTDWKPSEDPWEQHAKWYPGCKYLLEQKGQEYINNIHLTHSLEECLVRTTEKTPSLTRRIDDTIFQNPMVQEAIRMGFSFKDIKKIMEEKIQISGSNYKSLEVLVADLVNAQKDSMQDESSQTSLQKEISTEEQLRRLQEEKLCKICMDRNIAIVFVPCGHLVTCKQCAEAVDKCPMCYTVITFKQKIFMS
Sequence of Homeobox protein Hox-A13 (Mus musculus) (Q62424 whole entry, looked up): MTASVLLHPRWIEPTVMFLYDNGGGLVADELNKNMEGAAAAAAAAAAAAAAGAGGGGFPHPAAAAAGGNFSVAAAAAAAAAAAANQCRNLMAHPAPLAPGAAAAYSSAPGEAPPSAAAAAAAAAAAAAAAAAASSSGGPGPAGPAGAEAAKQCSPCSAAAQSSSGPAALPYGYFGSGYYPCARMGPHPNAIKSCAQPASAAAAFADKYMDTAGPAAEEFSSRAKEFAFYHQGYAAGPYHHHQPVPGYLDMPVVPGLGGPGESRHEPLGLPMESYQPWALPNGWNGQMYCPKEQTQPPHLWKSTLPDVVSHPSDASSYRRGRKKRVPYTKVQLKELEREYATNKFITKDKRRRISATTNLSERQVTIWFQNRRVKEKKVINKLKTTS

Consider `COCCOC(=O)N1C(=O)[C@@]2(c3cc(C#CCC(C(=O)OC)C(=O)OC)ccc31)[C@H](C(=O)N1CCN(c3ncccn3)CC1)[C@H]1C(=O)O[C@H](c3ccccc3)[C@H](c3ccccc3)N1[C@@H]2c1ccc(O)cc1`, for which the z-score is 0.203 in experiment [1]; -0.746 (inactive) in [2]; 0.805 (inactive) in experiment [3]; 0.164 (inactive) in experiment [5]; 0.535 (inactive) in experiment [6]; 1.31 (inactive) in experiment [7]. Besides, the z-score in [8] is 0.821; in [11], -2.08; in experiment [12], -0.323 (inactive); in experiment [13] it was -0.447 (inactive); in [14] it was -0.685 (inactive). Further, the composite z-score in experiment [4] was -1.06 (inactive); in [9], -0.0749; in [10], 1.36 (inactive); in the experiment on XIP peptide (Xip251-270) it was 0.843.

On to `CC(C)[Si]1(C(C)C)O[C@@H](c2ccccc2)c2cc(C3CC3)nc(-c3ccc(Oc4ccccc4)cc3)c21`, for which the z-score was 1.08 in experiment [1]; -0.225 (inactive) in [2]; 1.35 (inactive) in experiment [3]; 1.15 (inactive) in experiment [5]; 1.3 (inactive) in [6]; 0.734 (inactive) in [7]. Also, the z-score is 0.688 in [8]; -1.45 in [11]; 0.0985 (inactive) in experiment [12]; -0.446 (inactive) in [13]; 0.661 (inactive) in experiment [14]. The composite z-score was 0.967 (inactive) in [4], -0.267 in experiment [9], -0.732 (inactive) in [10] and -0.736 with XIP peptide (Xip251-270).

Consider `COCCOC(=O)N1C(=O)[C@@]2(c3cc(C#CCCO)ccc31)[C@H](C(=O)N1CCCCCCC1)[C@H]1C(=O)O[C@H](c3ccccc3)[C@H](c3ccccc3)N1[C@@H]2c1ccc(O)cc1`, for which the z-score in [1] is 0.801; in [2], -1.74 (inactive); in experiment [3], 1.14 (inactive); in [5], -2.75 (inactive); in experiment [6], 0.561 (inactive); in [7] it was 1.43 (inactive). Moreover, the z-score is 0.613 in [8]; -0.303 in experiment [11]; -0.579 (inactive) in [12]; -0.424 (inactive) in experiment [13]; -0.457 (inactive) in experiment [14]. In addition, the composite z-score in experiment [4] was 0.138 (inactive); in experiment [9] it was 0.144; in experiment [10], 1.48 (inactive); in the experiment on XIP peptide (Xip251-270), 0.63.

On to `O=C1O[C@@H](c2ccccc2)[C@@H](c2ccccc2)N2[C@@H](c3ccccc3OCCO)[C@]3(C(=O)Nc4ccc(C#CC5=CCCCC5)cc43)[C@@H](C(=O)O)[C@H]12`, for which the z-score in experiment [1] was 0.172; in experiment [2] it was -0.5 (inactive); in experiment [3], -2.81 (inactive); in experiment [5], 3.46 (inactive); in experiment [6], 0.175 (inactive); in [7], 0.45 (inactive). The z-score in experiment [8] was -5.59; in [11] it was -0.662; in [12], -3.14 (inactive); in experiment [13], -0.379 (inactive); in experiment [14] it was -0.318 (inactive). The composite z-score in experiment [4] is -4.84 (inactive); in experiment [9], 0.105; in experiment [10], 0.364 (inactive); in the experiment with XIP peptide (Xip251-270), 0.305.

With `Cc1ccc(S(=O)(=O)c2cc3oc2CC[C@@H](CO)NC(=O)N(C)Cc2cn(nn2)C[C@H](Cc2ccccc2)NC3=O)cc1`, the z-score was 1.02 in [1]; -2.64 (inactive) in experiment [2]; 1.42 (inactive) in experiment [3]; 0.288 (inactive) in experiment [5]; 1.74 (inactive) in experiment [6]; 1.3 (inactive) in experiment [7]. The z-score in [8] is 1.03; in [11] it was -0.746; in experiment [12], -4.42 (inactive); in [13] it was -0.131 (inactive); in experiment [14] it was -0.0334 (inactive). Also, the composite z-score is 0.164 (inactive) in [4], 0.0975 in [9], -0.126 (inactive) in experiment [10] and -0.612 with XIP peptide (Xip251-270).

Turning to `C=CCNC(=O)[C@H]1[C@@H]2C(=O)O[C@@H](c3ccccc3)[C@@H](c3ccccc3)N2[C@@H](c2ccccc2OCCO)[C@]12C(=O)N(C(=O)OCCOC)c1ccc(C#CCNC(N)=O)cc12`, the z-score in experiment [1] was 0.834; in experiment [2], 0.338 (inactive); in [3] it was 1.71 (inactive); in experiment [5], 1.04 (inactive); in experiment [6], 0.845 (inactive); in experiment [7], 1.06 (inactive). Moreover, the z-score in [8] was 1.72; in experiment [11], -1.87; in [12] it was -1.33 (inactive); in experiment [13], -0.267 (inactive); in experiment [14], -0.261 (inactive). Also, the composite z-score in [4] was -1.11 (inactive); in [9], -0.23; in [10], 0.854 (inactive); with XIP peptide (Xip251-270), 0.822.

`[N-]=[N+]=NCc1ccccc1C[C@@]1(C(=O)N2CCOCC2)N=C(c2ccc(OCCCO)cc2)O[C@@H]1c1ccccc1N=[N+]=[N-]`: the z-score in experiment [1] is 0.164; in [2], -1.37 (inactive); in [3] it was -1.22 (inactive); in [5] it was 1.12 (inactive); in experiment [6], 2.06 (inactive); in experiment [7], 0.612 (inactive). The z-score in experiment [8] was -1.62; in experiment [11] it was -1.98; in [12], -0.217 (inactive); in experiment [13], -0.269 (inactive); in experiment [14], 0.0427 (inactive). In addition, the composite z-score was 0.503 (inactive) in experiment [4], 0.152 in [9], 1.4 (inactive) in experiment [10] and 0.711 in the experiment with XIP peptide (Xip251-270).

In the case of `CN(C)CCCC[C@@H]1NC(=O)[C@@H]2C[C@H](C(=O)O)[C@H](c3ccc(O)cc3)N2C1=O`, the z-score is -1.15 in experiment [1]; -0.976 (inactive) in experiment [2]; 1.2 (inactive) in experiment [3]; -0.422 (inactive) in [5]; 0.994 (inactive) in [6]; -0.0998 (inactive) in experiment [7]. For the same compound, the z-score in [8] was 0.493; in experiment [11], -1.35; in experiment [12], 2.19 (inactive); in experiment [13], 0.317 (inactive); in [14], 0.448 (inactive). The composite z-score was -0.621 (inactive) in [4], 0.101 in [9], 0.646 (inactive) in experiment [10] and 0.386 in the experiment with XIP peptide (Xip251-270).
